Measured values as given in PubChem BioAssay (EPA / NIEHS).
Active and inactive are the calls of the source. How the source made its calls: active means hit-call score of the fitted dose curve at least 0.9, where 1 is the maximum; inactive means score below 0.9.

Test: ATG_EGR_CIS: Attagene CIS-FACTORIAL HepG2 Assay for human Early Growth Response 1 (EGR1) (AID 2282938)
Settings: HepG2 Attagene CIS-FACTORIAL EGR reporter mRNA; actives raise or lower the signal
Experimental: ATG_CIS is a cell-based, multiplexed-readout assay that uses HepG2, a human liver cell line, with measurements taken at 24 hours after chemical dosing in a 24-well plate.ATG_EGR_CIS is one of 52 assay component(s) measured or calculated from the ATG_CIS assay. It is designed to make measurements of mRNA induction, a form of inducible reporter, as detected with fluorescence intensity signals by Reverse transcription polymerase chain reaction (RT-PCR) and Capillary electrophoresis technology.Data from the assay component ATG_EGR_CIS was analyzed into 1 assay endpoint. This assay endpoint, ATG_EGR_CIS, was analyzed with bidirectional fitting relative to DMSO as the negative control and baseline of activity. Using a type of inducible reporter, measures of mRNA for gain or loss-of-signal activity can be used to understand the reporter gene at the transcription factor-level as they relate to the gene EGR1. Furthermore, this assay endpoint can be referred to as a primary readout, because this assay has produced multiple assay endpoints where this one serves a reporter gene function. To generalize the intended target to other relatable targets, this assay endpoint is annotated to the dna binding intended target family, where the subfamily is zinc finger.
Human liver HepG2 cells are transiently transfected with multiple reporter transcription units (MRTUs) in 6-well plates using FuGene 6 reagent (Roche; 3 ml FuGene/1 mg DNA). The MRTU constructs are regulated by a cis-regulating element (promoter). […] A major difference between the CIS and TRANS system is that in CIS activities of endogenous TFs are measured, whereas the TRANS assay evaluates changes in activities of exogenous, chimeric NR-Gal4 proteins. […] At the end of 24 hour incubation, total RNA was isolated using TriZol reagent (Invitrogen). The isolated RNA is then reverse-transcribed using oligo(dT) primer and Mo-MLV reverse transcriptase (Invitrogen) with DNAse I (Ambion) treatment for 30 min. The one-tenth of the produced cDNA was amplified by PCR using Taq DNA polymerase (Invitrogen) and two reporter sequence-specific primers. The PCR products were fluorescently labeled by primer extension with 6-arboxyfluorescein (6-FAM) 5'-labeled reporter sequence-specific primer (2 min at 95 C, 20 s at 68 C and 10 min at 72 C) and these products were digested with 5U of HpaI (New England Biolabs) for 2h at 37 C. The fragments were purified using Qiaquick PCR columns (Qiagen), analyzed on an ABI 3130xL genetic analyzer (Applied Biosystems) with peak positions identified by using a set of X-rhodamine (ROX)-labeled MapMarker1000 molecular weight standards (BioVentures). The raw capillary electrophoresis data was processed using Attagraph software (Attagene).
With `O=Cc1ccc(Cl)c([N+](=O)[O-])c1` the AC50 was 129 µM (active).
For `O=C(O)COCCN1CCN(C(c2ccccc2)c2ccc(Cl)cc2)CC1` (stereo not given), the outcome was “inactive”.
With `O=Nc1ccc(Nc2ccccc2)cc1` the AC50 was 37.7 µM (active).
With `O=P(c1ccccc1)(c1ccccc1)c1ccccc1` the outcome was “inactive”.
With `CSc1nc(NC2CC2)nc(NC(C)(C)C)n1` the outcome was “inactive”.
With `CCCCCCCCCCCCCC(=O)O` the outcome was “inactive”.
With `CC(C)C1CCC(O)CC1` (stereo not given) the outcome was “inactive”.
For `CCN(CC)c1ccc(C(=C2C=CC(=[N+](CC)CC)C=C2)c2ccc(S(=O)(=O)O)cc2S(=O)(=O)[O-])cc1`, the outcome was “inactive”.
In the case of `c1ccc2sc(SN(C3CCCCC3)C3CCCCC3)nc2c1`, the outcome is reported as “inactive”.
For `O=C1O[C@@H]2[C@@H](O)[C@H](O)O[C@@H]2[C@H]1O`, the outcome was “inactive”.
For `C=C[C@@H](C)CCC=C(C)C`, the outcome was “inactive”.
With `O=c1oc(=O)c2cc3c(=O)oc(=O)c3cc12` the outcome was “inactive”.
For `O=C1C(c2[nH]c3ccc(S(=O)(=O)O)cc3c2O)=Nc2ccc(S(=O)(=O)O)cc21`, the outcome was “inactive”.
With `CN(C)c1ccc(O)c2c1C[C@H]1C[C@H]3[C@H](N(C)C)C(=O)C(C(N)=O)=C(O)[C@@]3(O)C(=O)C1=C2O` the outcome was “inactive”.
For `[Ca+2]`, the outcome was “inactive”.
For `Nc1ccc(F)c([N+](=O)[O-])c1`, the outcome was “inactive”.
For `CC(C)Oc1ccccc1O`, the outcome was “inactive”.
In the case of `NC(N)=NC(=O)c1nc(Cl)c(N)nc1N`, the outcome is reported as “inactive”.
In the case of `O=C(O)CCCCCCCCCCC(=O)O`, the outcome is reported as “inactive”.
With `CCCCCCCCCCC(CO)CCCCCCCC` (stereo not given) the outcome was “inactive”.
In the case of `ClCCCl`, the outcome is reported as “inactive”.
In the case of `C=CC[N+](C)(C)CC=C`, the outcome is reported as “inactive”.
In the case of `Nc1cc([N+](=O)[O-])ccc1O`, the outcome is reported as “inactive”.
For `BrC1CCC(Br)C(Br)CCC(Br)C(Br)CCC1Br` (stereo not given), the AC50 was 35.9 µM (active).
In the case of `COC(=O)Cc1cccc2ccccc12`, the outcome is reported as “inactive”.
For `Nc1ccc(S(=O)(=O)O)c(N)c1`, the outcome was “inactive”.
With `CC(C)=CCO` the outcome was “inactive”.
With `CC(=O)O[C@H](CC(=O)[O-])C[N+](C)(C)C` the outcome was “inactive”.
With `CCCCN` the outcome was “inactive”.
With `CC(=O)C=CC1=C(C)CCCC1(C)C` the outcome was “inactive”.
With `O=C(O)c1ccc(C(=O)O)cc1` the outcome was “inactive”.
In the case of `C=COCCOCCOCCOC=C`, the outcome is reported as “inactive”.
In the case of `CC(C)=CCC[C@](C)(O)[C@@H]1CC=C(C)CC1`, the outcome is reported as “inactive”.
In the case of `OC1C(O)C(O)C(O)C(O)C1O` (stereo not given), the outcome is reported as “inactive”.
In the case of `O=C(Cl)c1cccc(C(=O)Cl)c1`, the outcome is reported as “inactive”.
For `CCCC1CCC(=O)O1` (stereo not given), the outcome was “inactive”.
For `CCc1c(C)cc(N)c(CC)c1N`, the outcome was “inactive”.
For `CN1Cc2c(N)cccc2C(c2ccccc2)C1` (stereo not given), the outcome was “inactive”.
With `O=C1OC2(c3cc(Br)c(O)c(Br)c3Oc3c2cc(Br)c(O)c3Br)c2c(Cl)c(Cl)c(Cl)c(Cl)c21` the AC50 was 35 µM (active).
In the case of `C=CCOc1nc(OCC=C)nc(OCC=C)n1`, the outcome is reported as “inactive”.
